Screens as filed in PubChem BioAssay.
This is a sample that favours compounds with a hit; in the whole collection about 21% have one here.
Shiga toxin inh = blocks Shiga toxin action in Vero cells; actives 9.2% (n = 290,000); AID 2315; inhibition, % at 38.7 µM; Vero cells, Shiga toxin protein synthesis inhibition reporter; in the data active = inhibition mostly above about 28%, no sharp cut-off; inactive = mostly below about 43%; also: 0% is about no effect
Pf growth 48h = inhibits P. falciparum growth in the first generation, 48 h; P. falciparum luciferase growth in erythrocytes, 48 h; actives 5.9% (n = 310,000); AID 504832; Potency, µM (top dose mostly 28.7 µM), for the others: at the highest dose activity change, negative = inhibition, most hits filed as inhibitors; also: potency is read from the fitted curve at half-maximal effect; % is scaled to controls: 0 for no effect and ±100 for the full control effect
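Luminescence readout; reporter = integrated firefly luciferase in P. falciparum. RBC culture at 2% hematocrit, 0.1% parasitemia final, 37 C/5% CO2; decreased signal taken as growth inhibition.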
CHX counter = counter-screen for Shiga toxin inhibitors: cycloheximide protein synthesis inhibition; actives 12% (n = 300,000); max response, %; cell reporter, cycloheximide protein synthesis inhibition counterscreen; AID 2314; in the data active = max response mostly above about 13%, no sharp cut-off; inactive = mostly below about 14%; also: read at 38.3 µM for the half of the compounds with a filed dose; 0% is about no effect
NS1 inh = influenza NS1 inhibition | Potency, µM (highest dose often 46.1 µM), without a hit: at the highest dose activity, positive = more growth | actives 0.4% (n = 270,000); calls by dose curve; also: potency is read from the fitted curve at half-maximal effect; actives are rising curves; nearly all actives have a fitted effect of over 50% in size
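In this qHTS, NS1 from influenza A is expressed in budding yeast, where it slows growth. Cells are switched from glucose to 2% galactose medium (pH 6.0, -URA), treated with compound, and growth recovery is read at OD600.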
Pf growth 96h = P. falciparum growth inhibition at 96 hours. Potency, µM (titrated, usually from 28.7 µM), without a hit: top-dose activity change, negative = inhibition, hits mostly inhibitors. actives 6.9% (n = 320,000). AID 504834. P. falciparum luciferase reporter growth, 96 h; also: potency is read from the fitted curve at half-maximal effect; % is scaled to controls: 0 for no effect and ±100 for the full control effect
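Erythrocytes infected with luciferase-expressing P. falciparum were dispensed at 2% hematocrit and 0.05% parasitemia (final), then incubated with compounds 96 hours at 37 C in 5% CO2. Luminescence after detection reagent addition reported growth.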
Giardia FBPA inh = Giardia lamblia aldolase inhibition; Potency, µM (top dose mostly 59.6 µM), inactives show at the top dose activity, negative = inhibition, usual class: inhibitors; actives 0.71% (n = 290,000); A8B2U2; purified Giardia FBPA; also: potency is read from the fitted curve at half-maximal effect; % is scaled to controls: 0 for no effect and ±100 for the full control effect; nearly all actives have a fitted effect of over 55% in size
Target sequence (A8B2U2 whole entry, looked up): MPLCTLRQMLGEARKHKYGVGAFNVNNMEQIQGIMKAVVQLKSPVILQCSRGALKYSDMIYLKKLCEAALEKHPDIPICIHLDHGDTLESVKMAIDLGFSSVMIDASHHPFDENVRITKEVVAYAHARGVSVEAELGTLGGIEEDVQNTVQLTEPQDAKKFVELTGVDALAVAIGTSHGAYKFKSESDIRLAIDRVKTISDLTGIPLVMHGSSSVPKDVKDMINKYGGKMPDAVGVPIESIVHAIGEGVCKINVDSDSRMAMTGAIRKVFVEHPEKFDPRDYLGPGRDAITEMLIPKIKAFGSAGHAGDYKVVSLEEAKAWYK
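Giardia FBPA (40 nM reagent) was preincubated 10 min at RT with compound (up to 57.5 uM final), then substrate plus GAPDH/TPI/NAD/arsenate coupling system with diaphorase/resazurin was added; resorufin fluorescence (525/598 nm) was read after 20 min.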
Starred values were filed as active, the others as inactive; [ ] = remark or other dose. Unless noted, calls follow the shape of the dose curve; as a rule, active = well fitted curve in the direction sought with a large enough effect; inconclusive = small, poorly fitted or top-dose-only effect, or another doubt; inactive = no such curve, though single readings can be large; an effect the other way counts as inactive or inconclusive.

How did CCOc1ccc(Oc2c(/C=N/NC(=O)C3CC3)c(C)nn2-c2ccccc2)cc1 do in these assays?
Shiga toxin inh: -11; Pf growth 48h: 3.3µM*; CHX counter: -1; NS1 inh: 8%; Pf growth 96h: inconclusive; Giardia FBPA inh: 1%

How did COc1ccc(-n2cccc2/C=C/[N+](=O)[O-])cc1 do in these assays?
Shiga toxin inh: -20; Pf growth 48h: inconclusive; CHX counter: -8; NS1 inh: -30%; Pf growth 96h: 3.3µM*; Giardia FBPA inh: -21%

Results for CCCOC(=O)c1ccc(NC(=O)c2cccc(S(=O)(=O)N3CCN(C(C)=O)CC3)c2)cc1 ?
Shiga toxin inh: -13; Pf growth 48h: inconclusive; CHX counter: 1; NS1 inh: 4%; Pf growth 96h: inconclusive

How did CCc1cccc(NC(=O)C2CCCN2S(=O)(=O)c2cccc3cccnc23)c1 (stereo unspecified) do in these assays?
Shiga toxin inh: -14; Pf growth 48h: 0%; CHX counter: -5; NS1 inh: -10%; Pf growth 96h: inconclusive

What do the screens show for `COc1ccc(N(CC(=O)NC2CCCC2)C(=O)Cn2nnc(-c3ccc(F)cc3)n2)cc1OC`?
Shiga toxin inh: -21; Pf growth 48h: inconclusive; CHX counter: -2; NS1 inh: -12%; Pf growth 96h: -17%; Giardia FBPA inh: -5%

What do the screens show for `COc1cc(C2C(C#N)=C(N)N(Nc3ccccc3)C3=C2C(=O)CC(C)(C)C3)ccc1OCc1ccccc1` (stereo unspecified)?
Shiga toxin inh: -1; Pf growth 48h: 4.1µM*; CHX counter: 2; NS1 inh: 23%; Pf growth 96h: 2.9µM*; Giardia FBPA inh: -11%

What do the screens show for `O=C(NCc1ccc(F)cc1)N1CCN(C(=O)c2ccccc2)CC1`?
Pf growth 48h: -16%; Pf growth 96h: -20%

Results for CC(C)C[C@H](NC(=O)[C@H](Cc1ccccc1)NC(=O)CNC(=O)CNC(=O)[C@@H](N)Cc1ccc(O)cc1)C(=O)N[C@@H](CCCN=C(N)N)C(=O)N[C@@H](CCCN=C(N)N)C(=O)N[C@@H](CCC(N)=O)C(=O)N[C@@H](Cc1ccccc1)C(=O)N[C@@H](CCCCN)C(=O)N[C@H](C(=O)N[C@H](C(=O)N[C@H](C(=O)O)[C@@H](C)O)C(C)C)C(C)C ?
Shiga toxin inh: -4; CHX counter: -5; Giardia FBPA inh: 9%

Results for COc1ccccc1C(=O)NC(=O)COC(=O)c1cccc(OC(F)F)c1 ?
Pf growth 48h: -17%; Pf growth 96h: 5%

Results for O=[N+]([O-])c1ccccc1-c1ccc(C(=S)N2CCN(c3ccccc3)CC2)o1 ?
Shiga toxin inh: 22; Pf growth 48h: 12%; CHX counter: 8; NS1 inh: 3%; Pf growth 96h: 34%; Giardia FBPA inh: -25%

What do the screens show for `COc1ccc([N+](=O)[O-])c(OC)c1C(=O)NC(=O)Nc1nc(C)nc(C)n1`?
Shiga toxin inh: -6; Pf growth 48h: 13%; CHX counter: -4; NS1 inh: 3%; Pf growth 96h: 9%

What do the screens show for `COc1ccc(OC)c(NC(=O)CC2Oc3ccccc3NC2=O)c1` (stereo unspecified)?
Shiga toxin inh: 28; Pf growth 48h: 38%; CHX counter: 14*; NS1 inh: 6%; Pf growth 96h: 1%; Giardia FBPA inh: -2%

What do the screens show for `COc1ccc2c(c1)Cc1cc(N=[N+]([O-])c3ccc4c(c3)Cc3cc(OC)ccc3-4)ccc1-2`?
NS1 inh: 1%

How did COc1ccc(-c2ccn(-c3cccc(F)n3)n2)cc1 do in these assays?
Shiga toxin inh: 98*; Pf growth 48h: -13%; CHX counter: 48*; NS1 inh: 15%; Pf growth 96h: -43%; Giardia FBPA inh: -17%

How did COc1cccc(CNC(=O)Cn2c(=O)n(CCC(=O)N3CCCCC3)c(=O)c3sccc32)c1 do in these assays?
Shiga toxin inh: 5; Pf growth 48h: -1%; CHX counter: -10; NS1 inh: 4%; Pf growth 96h: 0%; Giardia FBPA inh: 8%

Results for CC(C)CNC(=O)C(=O)N/N=C/c1cccs1 ?
Shiga toxin inh: 46; Pf growth 48h: -10%; CHX counter: 28*; NS1 inh: -7%; Pf growth 96h: 0%; Giardia FBPA inh: 8%

What do the screens show for `O=C(COC(=O)c1cc(Br)ccc1O)Nc1cc(S(=O)(=O)N2CCCC2)ccc1Cl`?
Shiga toxin inh: -15; Pf growth 48h: -15%; CHX counter: -3; Pf growth 96h: -4%; Giardia FBPA inh: 0%

Results for O=c1oc2ccccc2c(O)c1Cc1c(O)c2ccccc2oc1=O ?
Pf growth 48h: 3%[12.8 µM]; Pf growth 96h: -13%[12.8 µM]; Giardia FBPA inh: 0%

Results for CCC(C)N=Cc1c(NCc2ccco2)nc2c(C)cccn2c1=O (stereo unspecified) ?
Shiga toxin inh: -13; Pf growth 48h: 21%; CHX counter: 3; NS1 inh: -10%; Pf growth 96h: -1%; Giardia FBPA inh: 7%

What do the screens show for `CC(=O)NCCC(=O)N(Cc1ccccc1)c1nc2c(C)cccc2s1`?
Shiga toxin inh: -21; Pf growth 48h: 7.4µM*; CHX counter: -4; NS1 inh: -62%; Pf growth 96h: inconclusive

How did COc1cc(C(=O)N(CCN(C)C)CC2CCCN(Cc3ccccc3F)C2)ccc1C (stereo unspecified) do in these assays?
Shiga toxin inh: 10; Pf growth 48h: 10µM*; CHX counter: -1; NS1 inh: 15%; Pf growth 96h: -17%; Giardia FBPA inh: -5%

How did CCOc1ccc(NC(=O)c2ccc(CC)s2)c([N+](=O)[O-])c1 do in these assays?
Shiga toxin inh: 34*; Pf growth 48h: 42%; CHX counter: 23*; NS1 inh: -4%; Pf growth 96h: inconclusive; Giardia FBPA inh: 0%

What do the screens show for `COc1ccc(C)cc1NC(=S)N1CC(C)OC(C)C1` (stereo unspecified)?
Shiga toxin inh: -15; Pf growth 48h: 5%; CHX counter: 1; NS1 inh: 1%; Pf growth 96h: -1%

How did CCc1cc(C=NC2CCCCC2)c(O)s1 do in these assays?
Shiga toxin inh: 119*; Pf growth 48h: 9%; CHX counter: 66*; NS1 inh: -3%; Pf growth 96h: inconclusive; Giardia FBPA inh: 1%

Results for C=CCc1c(C)nc(-c2ccccc2)nc1N/N=C(\C)c1ccccc1 ?
Shiga toxin inh: 21; Pf growth 48h: 11%; CHX counter: 12*; NS1 inh: 13%; Pf growth 96h: inconclusive; Giardia FBPA inh: inconclusive

Results for Cc1ccccc1/C=C\c1nc2ccccc2c(=O)[nH]1 ?
Shiga toxin inh: 89*; Pf growth 48h: inconclusive; CHX counter: 46*; NS1 inh: -7%; Pf growth 96h: 0%; Giardia FBPA inh: 0%

Results for O=S(=O)(c1cc(F)ccc1F)N1CCC2(CC1)OCCO2 ?
Shiga toxin inh: 85*; Pf growth 48h: 74%; CHX counter: 60*; NS1 inh: -1%; Pf growth 96h: 0%

How did CSCCC(NS(=O)(=O)c1ccccc1F)C(=O)N1CCCCCCC1 (stereo unspecified) do in these assays?
Shiga toxin inh: -8; Pf growth 48h: -2%; CHX counter: -4; NS1 inh: 2%; Pf growth 96h: 13%

What do the screens show for `CCn1ccnc1CN(C)Cc1cn(-c2ccc(C)cc2)nc1-c1cccc(C)c1`?
Shiga toxin inh: 12; Pf growth 48h: 6.6µM*; CHX counter: -2; NS1 inh: 3%; Pf growth 96h: inconclusive; Giardia FBPA inh: -4%

What do the screens show for `COc1ccc(C(Nc2ccc(S(=O)(=O)NCC3CCCO3)cc2)C(=O)NC(C)(C)C)cc1OC` (stereo unspecified)?
Shiga toxin inh: 8; Pf growth 48h: inconclusive; CHX counter: 1; NS1 inh: -4%; Pf growth 96h: 12%; Giardia FBPA inh: 0%
